27 compounds from PubChem BioAssay (NCI) can be followed below.

Structures are written as SMILES. This is part of a sample that, as a whole, favours compounds with a hit. Of some 83,000 tested, about 20% had one in any assay.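 Percent growth is the endpoint: 0 to 100 indicates growth inhibition (40 means 60% inhibition), 0 means no net growth, and negative values indicate cell death.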 Unmarked numbers belong to inactive results. Active and inactive are the calls of the source. Rule for the calls: active = growth percent below 10; inactive = the rest.

Holding throughout (test): NCI-60 one-dose screen, 48 h (100 = growth as untreated, 0 = no growth, -100 = all killed)
Details in all cases: 10 µM unless noted

For experiment [1], the system named is NCI-H23 lung.
For experiment [2], the system named is NCI-H226 lung.
Experiment [3] relates to NCI-H322M lung.
Experiment [4] has as its system HOP-62 NSCLC.
For experiment [5], the system named is NCI-H460 lung.
The test system of experiment [6] is HOP-92 NSCLC.
Experiment [7] has as its system NCI-H522 lung.
The test system of experiment [8] is A549/ATCC NSCLC.
Experiment [9] concerns 786-0 renal.
The subject of experiment [10] is COLO 205 colon.

As for `NC(=O)c1cccc(N2Cc3ccccc3OC3=C2C(=O)c2c(O)ccc(O)c2C3=O)c1`, the growth was 6.02% (active) in [1]; 0.769% (active) in experiment [2]; 25.5% in experiment [3]; -42% (active) in [4]; -27.5% (active) in experiment [5]; -91.8% (active) in [6]. In addition, the growth was -73.4% (active) in experiment [7], 24.7% in experiment [8], -80.5% (active) in [9] and -82.8% (active) in experiment [10].

For the compound `COc1cc(C(=O)/C=C/c2cc(C(=O)c3cc(OC)c(OC)c(OC)c3)ccc2OC)ccc1N`, the growth in [1] is -29.8% (active); in [2] it was -38.7% (active); in experiment [3], 7.82% (active); in experiment [4] it was 43.2%; in experiment [5], -15.6% (active); in experiment [6], 46.1%. Moreover, the growth in [7] is -58.9% (active); in [8] it was 18.5%; in experiment [9], 10.5%; in experiment [10], -58.8% (active).

As for `CN1CCN(CCCOc2ccc3nc(Nc4ccc(C(F)(F)F)c(Cl)c4)ccc3c2)CC1`, the growth is 38.1% in experiment [1]; 54.1% in experiment [2]; -5.95% (active) in [3]; -21.7% (active) in [4]; -40% (active) in experiment [5]; 7.32% (active) in [6]. Also, the growth was -37.8% (active) in experiment [7], 3.9% (active) in experiment [8], -60.9% (active) in experiment [9] and -77.9% (active) in experiment [10].

As for `CC1Cc2c(N(C)C)ncnc2N(C)c2ccc(Cl)cc21` (stereo unspecified), the growth is 50.1% in experiment [1]; 85.6% in experiment [2]; 73.2% in experiment [3]; 41.9% in experiment [4]; 14.5% in experiment [5]; 58% in experiment [6]. The growth in experiment [7] was 13.4%; in [8], 55.8%; in experiment [9], 31.1%; in [10], 36%.

As for `CC(C)(C)c1cn2cccc(C(=O)N3CCN(CC(=O)Nc4ccc(Cl)cc4C(=O)c4ccccc4Cl)CC3)c2n1`, the growth in [1] was 60.6%; in experiment [2], 71.6%; in experiment [3], 94.6%; in experiment [4], 84.7%; in [5], 49.8%; in experiment [6], -30% (active). Moreover, the growth was 54.9% in experiment [7], 27.6% in [8], 55.3% in [9] and 54.2% in [10].

Turning to `O=C1CCCCN1CCCCC#Cc1ccccc1C#Cc1ccccn1`, the growth in [1] was 101%; in [2], 92%; in [3] it was 85.7%; in experiment [4] it was 101%; in [5] it was 115%; in [6] it was 73.2%. Moreover, the growth was 112% in [7], 112% in experiment [8], 102% in [9] and 103% in [10].

As to `O=S(=O)(NCCCNc1nccc(-c2c(-c3ccc(F)c(O)c3)nc3sccn23)n1)c1ccc(Cl)cc1`, the growth in experiment [1] was 80%; in [2], 104%; in [3], 98.6%; in experiment [4], 96.6%; in experiment [5], 86.3%; in experiment [6] it was 74.3%. In addition, the growth in [7] is 57.5%; in experiment [8], 76.9%; in [9] it was 110%; in experiment [10] it was 42.6%.

As for `CCN(Cc1ccccc1)c1ccc(SC#N)cc1`, the growth is 80.6% in experiment [1]; 112% in experiment [2]; 91.6% in experiment [3]; 118% in [4]; 90% in experiment [5]; 53.4% in experiment [6]. The growth is -26.7% (active) in experiment [7], 102% in experiment [8], 73.4% in experiment [9] and 50.4% in experiment [10].

Regarding `COc1ccc(OC)c(NC(=O)c2cc(S(=O)(=O)N3CCc4ccccc43)ccc2OC)c1`, the growth in [1] was 86.7%; in [2], 92.1%; in experiment [3], 109%; in experiment [4], 100%; in [5] it was 108%; in experiment [6], 74.5%. Besides, the growth in experiment [7] is 78.6%; in experiment [8], 78.9%; in [9], 89.8%; in experiment [10] it was 87.5%.

Consider `CC[C@H](C)[C@H]1NC(=O)[C@@H](N[C@](C)(O)[C@@H](N)CC(C)C)[C@@H](C)OC(=O)[C@H](Cc2ccc(OC)cc2)N(C)C(=O)[C@@H]2CCCN2C(=O)[C@H](CC(C)C)NC(=O)[C@@H](C)C(=O)[C@H](C(C)C)OC(=O)C[C@@H]1O`, for which the growth in experiment [1] is -29.6% (active); in experiment [2] it was -11.1% (active); in experiment [3], -22.4% (active); in experiment [4], -31.1% (active); in experiment [5] it was -11.8% (active); in experiment [6], -14.1% (active). Further, the growth in experiment [7] is -37.7% (active); in experiment [8], -22.7% (active); in [9], -25.5% (active); in experiment [10], -65.1% (active).

As to `O=C(CNC1CCCCC1)Nc1ccc(-c2nc3ccccc3s2)cc1`, the growth in [1] is 76.2%; in experiment [2] it was 80.3%; in experiment [3] it was 91.7%; in [4], 85.2%; in experiment [5], 91.3%; in [6], 48.8%. Further, the growth in experiment [8] was 88%; in [9] it was 70.6%.

Take `O=C(CNc1c(Cl)cccc1Cl)Nc1ccc(-c2nc3ccccc3s2)cc1`: the growth in [1] is 40.9%; in [2], 54.4%; in experiment [3] it was 94.6%; in [4], 118%; in experiment [5] it was 91.2%; in experiment [6], 94.2%. Besides, the growth in [7] is -93.4% (active); in experiment [8] it was 85.7%; in experiment [9], 24.1%; in experiment [10] it was 87.7%.

Regarding `CCCCC(N)(C(=O)O)C1CCCC1` (stereo unspecified), the growth in experiment [1] is 106%; in experiment [2], 101%; in [3], 101%; in [4], 112%; in experiment [5], 107%; in [6], 102%. Moreover, the growth is 102% in experiment [7], 94.4% in [8], 96% in experiment [9] and 123% in experiment [10].

With `COc1ccc(S(=O)(=O)N2CCN(c3cc4c(cc3F)c(=O)c(C(=O)O)cn4C3CC3)CC2)c(OC)c1`, the growth in experiment [1] is 97%; in [2] it was 89%; in experiment [3], 91.6%; in experiment [4], 86.6%; in [5], 99%; in experiment [6], 90.2%. Further, the growth was 91.4% in experiment [7], 93.6% in experiment [8], 91.5% in [9] and 105% in experiment [10].

Turning to `COc1cc(-c2csc(NC(=O)Nc3ccc(Cl)cc3Cl)n2)cc(OC)c1OC`, the growth was 42.7% in experiment [1]; 43.8% in experiment [2]; 30.8% in experiment [3]; 38.7% in experiment [4]; 10.3% in experiment [5]; 44% in experiment [6]. In addition, the growth in experiment [7] was 21.4%; in experiment [8], 25.5%; in [9], 33%; in experiment [10], 36.5%.

`Cc1ccc(S(=O)(=O)OC2COCOC2C(OS(=O)(=O)c2ccc(C)cc2)C2OCOCC2OS(=O)(=O)c2ccc(C)cc2)cc1` (stereo unspecified): the growth in experiment [1] was 109%; in experiment [2], 95.2%; in experiment [3] it was 96.3%; in [4] it was 99.4%; in [5], 110%; in experiment [6], 104%. Moreover, the growth in experiment [7] is 98.3%; in [8] it was 93.6%; in [10], 108%.

Take `Nc1ccc(S(=O)(=O)c2ccc(Cl)cc2)cc1`: the growth is 97.9% in experiment [1]; 98% in experiment [2]; 91.4% in experiment [3]; 97.8% in experiment [4]; 96% in experiment [5]; 93.4% in [6]. In addition, the growth is 89.7% in experiment [7], 86.6% in experiment [8], 99% in [9] and 109% in experiment [10].

For the compound `O=C(C[N+](=O)[O-])c1ccc(Cl)cc1`, the growth in experiment [1] was 104%; in experiment [2] it was 110%; in experiment [3], 112%; in experiment [4] it was 104%; in experiment [5], 111%; in [6] it was 101%. Also, the growth was 109% in experiment [7], 106% in experiment [8], 98.5% in experiment [9] and 116% in [10].

Turning to `CC(C)(C)c1ccc(S(=O)(=O)Oc2ccc3c4c(c(=O)oc3c2)CCCCC4)cc1`, the growth in [1] was 43%; in experiment [2], 56.7%; in experiment [3] it was 85.9%; in experiment [4] it was 85.2%; in experiment [5], 43.2%; in [6], 3.94% (active). The growth is -14.1% (active) in experiment [7], 59.3% in experiment [8], 60.8% in experiment [9] and 37.4% in [10].

For the compound `COc1ccc(NC(=O)CSc2nc3ccc(Cl)cc3c(=O)n2-c2ccccc2C(F)(F)F)c(OC)c1OC`, the growth in experiment [1] is 79.6%; in experiment [2], 62%; in experiment [3], 86.6%; in experiment [4], 60.6%; in experiment [5], 82.4%; in experiment [6], -2.83% (active). The growth was 32.4% in experiment [7], 72% in experiment [8] and 92.9% in [10].

Turning to `CN(C)c1nc(N)c(N=O)c(N)n1`, the growth in experiment [1] was 107%; in experiment [2], 112%; in experiment [3] it was 111%; in [4], 107%; in experiment [5], 110%; in [6], 102%. For the same compound, the growth in [7] was 106%; in experiment [8], 109%; in experiment [9] it was 106%; in experiment [10] it was 127%.

On to `O=S=Nc1ccc([N+](=O)[O-])cc1`, for which the growth in experiment [1] is 95%; in experiment [2] it was 108%; in experiment [3], 95%; in experiment [4] it was 89.6%; in experiment [5], 102%; in experiment [6], 107%. Besides, the growth in [7] is 81.5%; in [8] it was 78.8%; in experiment [9], 92.1%; in [10] it was 106%.

Consider `CC1=C(C#N)C(C)(C)C(C#N)=C(C)N1`, for which the growth in experiment [1] is 102%; in experiment [2], 105%; in [3], 109%; in [4], 109%; in [5], 106%; in [6], 95.6%. Also, the growth in [7] was 104%; in experiment [8] it was 101%; in [9], 105%; in experiment [10], 115%.

`CSc1ccccc1C#C/C=C\C#Cc1ccccc1N1CCCCC1=O`: the growth in experiment [1] was 103%; in [2], 91.2%; in experiment [3], 110%; in experiment [4] it was 88.2%; in experiment [5] it was 93.3%; in experiment [6], 63.8%. Moreover, the growth in experiment [7] was 99.7%; in experiment [8], 48.6%; in experiment [9], 106%; in [10], 108%.

For the compound `CC(C)(C)c1cc(-c2nc3ccc(N4CCN(CCO)CC4)cc3[nH]2)cc(C(C)(C)C)c1O`, the growth in experiment [1] was 96.3%; in experiment [2] it was 99%; in experiment [3] it was 82.3%; in experiment [4] it was 72.6%; in experiment [5] it was 4.48% (active); in experiment [6], 45.2%. Besides, the growth was 74% in experiment [7], 43.1% in experiment [8], 52% in experiment [9] and -57.2% (active) in [10].

As to `c1cc(-c2ccc3c(c2)OCO3)n2nccc2n1`, the growth in [1] is 104%; in [2], 83%; in experiment [3], 99.3%; in experiment [4], 108%; in experiment [5], 101%; in [6], 83.9%. Moreover, the growth in experiment [7] is 89.7%; in experiment [8], 99.2%; in experiment [9], 101%; in [10], 113%.

With `O=S(=O)(NCCNc1nccc(-c2c(-c3ccccc3)nc3sccn23)n1)c1ccc(O)cc1`, the growth in [1] was 50.3%; in experiment [2], 46%; in [3], 58.2%; in [4], 58.9%; in [5], 21.4%; in [6] it was 61.3%. Also, the growth was 65.4% in [7], 32.2% in experiment [8], 64.1% in [9] and 28.5% in [10].
